Bioassay records (PubChem)
RGS4-Gao reg – modulators of RGS4 binding to Galphao, primary screen, biochemical, multiplexed bead flow cytometry; Guanine nucleotide-binding protein G(o) subunit alpha (Homo sapiens), P09471; actives lie on both sides; binding response (% of control), % at 10 µM; 0.33% of 220,000 active; in the data active means binding response below about 49% or above about 150%; inactive means in between;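 further: fluorescent Galphao activated with aluminum fluoride binding bead-coupled RGS4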
Target sequence (P09471 whole entry, looked up): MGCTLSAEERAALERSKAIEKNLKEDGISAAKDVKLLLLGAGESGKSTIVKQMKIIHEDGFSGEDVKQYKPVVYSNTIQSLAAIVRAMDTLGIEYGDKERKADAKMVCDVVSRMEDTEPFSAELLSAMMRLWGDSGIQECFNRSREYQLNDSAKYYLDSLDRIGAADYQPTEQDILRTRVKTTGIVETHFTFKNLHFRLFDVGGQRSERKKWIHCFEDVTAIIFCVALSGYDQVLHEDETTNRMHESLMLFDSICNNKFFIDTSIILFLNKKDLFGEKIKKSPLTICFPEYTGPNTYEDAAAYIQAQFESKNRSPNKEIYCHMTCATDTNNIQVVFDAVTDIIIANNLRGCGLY
RGS8-Gao reg – RGS8-Galphao binding modulators, primary screen, biochemical, multiplexed bead flow cytometry | Guanine nucleotide-binding protein G(o) subunit alpha (Homo sapiens), P09471 | actives lie on both sides | response (percent of control binding), % at 10 µM | 0.34% of 220,000 active | AID 1423, 2008; in the data active means response below about 60% or above about 140%; inactive means in between;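 further: Galphao activated as the GDP aluminium fluoride complex binding bead-coupled RGS8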
RGS16-Gao – modulators of RGS16 binding to Galphao, primary screen, biochemical, human proteins, multiplexed bead flow cytometry. Regulator of G-protein signaling 16 (Homo sapiens) + Guanine nucleotide-binding protein …. bead-based flow cytometry RGS16-Galphao binding, fluorescence; actives lie on both sides. binding response (% of control), % at 10 µM. 0.38% of 220,000 active;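 further: Galphao activated by GDP with aluminum fluoride before binding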
Target sequence (O15492 whole entry, looked up): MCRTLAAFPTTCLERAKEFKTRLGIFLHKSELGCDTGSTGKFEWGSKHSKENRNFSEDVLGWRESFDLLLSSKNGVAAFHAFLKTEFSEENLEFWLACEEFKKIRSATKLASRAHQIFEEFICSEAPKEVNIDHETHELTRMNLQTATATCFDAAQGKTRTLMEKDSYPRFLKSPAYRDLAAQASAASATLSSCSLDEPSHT
Target sequence (P09471 whole entry, looked up): as the sequence (P09471 whole entry, looked up) above
Avidin fluor – green autofluorescence of compounds with avidin beads – biophysical, 488/530 nm, flow cytometry, artefact control, profiling panel; compound fluorescence 488/530 nm; active compounds read high; fluorescence (KMESF) at 10 µM; 0.38% of 220,000 active; AID 1775, 2009; in the data active means fluorescence above about 47
RGS7-Gao – RGS7-Galphao binding modulators, primary screen, biochemical, multiplexed bead flow cytometry; 0.35% of 220,000 active; AID 1439, 2008; binding response (% of control), % at 10 µM; Guanine nucleotide-binding protein G(o) subunit alpha (Homo sapiens), P09471; actives lie on both sides; in the data active means binding response below about 49% or above about 150%; inconclusive means no clear call, values can overlap the other calls; inactive means in between;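 further: fluorescent Galphao held in activated GDP-AlF4 state binding bead-coupled RGS7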
GSH bead fluor – compound fluorescence on glutathione beads, profiling panel, artefact control, biophysical, 488/530 nm, flow cytometry; GSH beads flow cytometry, compound fluorescence 488/530 nm; active compounds read high; fluorescence (KMESF) at 10 µM; 0.25% of 190,000 active; in the data active means fluorescence above about 89;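 further: glutathione beads carrying GST-tagged Bcl family fusion proteins plus one bare bead set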
RGS-Gao – modulators of RGS–Galpha-o binding, primary screen, biochemical, multiplexed beads, flow cytometry, RGS4/7/8/16/19 | shares compounds with RGS16-Gao | multiplexed bead flow cytometry | RGS4–Galpha-o binding response, % at 10 µM | 99% of 1,600 active;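 further: fluorescently labeled Galpha-o bound to GDP with aluminium fluoride binding biotinylated RGS beads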
Biotin-avidin – disruption of biotin probe capture by avidin, counter-screen for RGS protein interaction modulators, biochemical, flow cytometry, bead-based. 1,700 tested, under 10 active. AID 1783, 2009. inhibition, % at 10 µM. streptavidin beads, fluorescein-biotin binding. shares compounds with RGS16-Gao;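 active means inhibition above 50%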;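 further: median green fluorescence of gated singlet beads compared with DMSO control wells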
RGS8-Gao single – RGS8-Galphao binding modulators, confirmation, biochemical, multiplexed bead flow cytometry, single concentration. shares compounds with RGS16-Gao. AID 1836, 2009. 3% of 1,700 active. bead-based flow cytometry RGS8-Galphao binding, fluorescence; actives lie on both sides. binding response (% of control), % at 10 µM; in the data active means binding response below about 72% or above about 130%; inactive means in between;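 further: Galphao activated as GDP AlF4 complex before binding bead RGS8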
RGS7-Gao single – RGS7-Galphao binding modulators, confirmation, biochemical, multiplexed bead flow cytometry, single concentration. shares compounds with RGS16-Gao. bead-based flow cytometry RGS7-Galphao binding; actives lie on both sides. response (percent of control binding), % at 10 µM. 7.8% of 1,700 active. AID 1837, 2009; in the data active means response below about 75% or above about 130%; inactive means in between;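 further: fluorescent Galphao activated with GDP and aluminum fluoride binding bead-coupled RGS7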
RGS16-Gao single – modulators of RGS16-Galphao protein binding, confirmation, biochemical, single concentration, multiplexed bead flow cytometry. shares compounds with RGS16-Gao. bead-based flow cytometry; actives lie on both sides. response (% of control binding), % at 10 µM. 4% of 1,700 active. AID 1838, 2009; in the data active means response below about 74% or above about 130%; inactive means in between;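 further: Galphao activated as the GDP aluminium fluoride complex binding bead-coupled RGS16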
RGS4-Gao confirm – modulators of RGS4-Galphao protein binding, confirmation, biochemical, single concentration, multiplexed bead flow cytometry; shares compounds with RGS16-Gao; actives lie on both sides; binding response (% of control), % at 10 µM; 4% of 1,700 active; in the data active means binding response below about 74% or above about 130%; inactive means in between
RGS19-Gao conf – regulators of RGS19-Galphao binding, confirmation, biochemical, single point, multiplexed bead flow cytometry; response (percent of control binding), % at 10 µM; AID 1841, 2009; shares compounds with RGS16-Gao; 5% of 1,700 active; bead-based flow cytometry RGS19-Galphao binding; actives lie on both sides; in the data active means response below about 50% or above about 160%; inactive means in between
Numbers stand for hits; - = inactive; ? = inconclusive; . = no result given; [ ] = remark or other dose. Sampled rows, rich in hits. Any-hit rate of the full collection: about 1.2%. Unless noted, how the calls were made is not given here.

SMILES | RGS4-Gao reg | RGS8-Gao reg | RGS16-Gao | Avidin fluor | RGS7-Gao | GSH bead fluor | RGS-Gao | Biotin-avidin | RGS8-Gao single | RGS7-Gao single | RGS16-Gao single | RGS4-Gao confirm | RGS19-Gao conf
CCN(CC)C(=O)[C@]1(c2ccccc2)C[C@@H]1CN | - | - | - | - | - | - | . | . | . | . | . | . | .
O=C(CSc1nnc(CCCO)n1-c1ccccc1)NCCc1ccccc1 | 22 | 8.7 | 0.4 | - | 16 | - | . | - | - | - | - | - | -
COc1cc(N=Nc2cccc(S(N)(=O)=O)c2)c2ccccc2c1N | - | - | - | - | ? | . | . | . | . | . | . | . | .
CCN1CCN(C(=O)C(C)Nc2ccc(OC)cc2OC)CC1 (centres undefined) | - | - | - | - | ? | - | . | . | . | . | . | . | .
CCOc1ccc(/C=C/C(=O)c2ccccc2)cc1 | -8.9 | 23.1 | -3.6 | - | ? | . | . | - | - | - | - | - | -
Cc1ccc(-c2nnc(Nc3ccc4c(c3)nc(C)n4C)c3ccccc23)cc1 | - | - | - | - | - | - | . | . | . | . | . | . | .
N/C(=N\OC(=O)c1ccc(Cl)cc1)c1[nH]ncc1Br | - | - | - | - | ? | . | . | . | . | . | . | . | .
CCCCNC(=O)C(c1ccc(OCC(=O)OC)c(C(=O)OC)c1)N(CCOC)C(=O)CCCCCN1C(=O)NC(c2ccc(-c3ccccc3)cc2)C(C(=O)OCc2ccccc2)=C1C (centres undefined) | - | - | - | - | ? | . | . | . | . | . | . | . | .
Cc1cccc(C)c1NC(=O)C(=O)c1cn(C)c2ccccc12 | - | - | - | - | - | - | . | . | . | . | . | . | .
CCOc1ccc(S(=O)(=O)N/N=C(\C)Cc2ccc(OC)cc2)cc1 | - | - | - | - | ? | - | . | . | . | . | . | . | .
CCCCC(=O)Nc1cccc(C(C)O)c1 (centres undefined) | - | - | - | - | - | - | . | . | . | . | . | . | .
Cc1cccc(OC(C)C(=O)N(Cc2cccs2)C2CCS(=O)(=O)C2)c1C (centres undefined) | - | - | -16 | - | - | - | 69 | - | - | - | - | - | -
O=S(=O)(CCN1CCCCC1)Oc1ccc(Cl)cc1Cl | - | - | - | - | ? | . | . | . | . | . | . | . | .
O=C1CNC(=S)N1CCc1ccccc1Cl | - | - | - | - | ? | . | . | . | . | . | . | . | .
CN(CC(=O)N1CCN(c2ncccn2)CC1)S(=O)(=O)c1ccc(Cl)cc1 | - | - | - | - | - | - | . | . | . | . | . | . | .
CC(C)N1C(=O)/C(=C\c2nc3ccccc3c(=O)[nH]2)c2ccccc21 | - | - | - | - | - | - | . | . | . | . | . | . | .
CNc1nc(SC)n(C)c(=O)c1N=O | - | - | - | - | ? | . | . | . | . | . | . | . | .
CCOC(=O)C/C(N)=N/N(C)c1ncc(C(F)(F)F)cc1Cl | - | - | - | - | - | - | . | . | . | . | . | . | .
COc1ccc(NC(=S)N2CCCC2)cc1OC | - | - | - | - | - | - | . | . | . | . | . | . | .
CC1CCCC(NC(=O)COC(=O)c2sc3ccccc3c2Cl)C1C (centres undefined) | 4.5 | 9.4 | 0.2 | - | -6.9 | - | . | - | - | - | - | - | -
CCCC(=O)NC(NC1CCS(=O)(=O)C1)C(Cl)(Cl)Cl (centres undefined) | 22 | 34 | 15 | - | 11 | - | . | - | - | - | - | - | -
O=C(C/C=N\OCc1ccc([N+](=O)[O-])cc1)Nc1ccc(Br)cc1 | - | - | - | - | 157[activator] | - | 106 | - | - | - | - | - | -
CC(Sc1ncnc2ccccc12)C(=O)Nc1ccc2c(c1)OCO2 (centres undefined) | . | . | . | . | . | - | . | - | - | - | - | - | -
O=C(NCC1CC1)NC(=O)c1c(F)cccc1Cl | 5.7 | 42 | 9.3 | - | ? | . | . | - | - | - | - | - | -
CCOC(=O)c1ccc(NC(=O)CSc2nnc(Cn3c(=O)sc4ccccc43)n2C)cc1 | - | - | - | 89 | 173.5[activator] | - | 108.7 | - | - | - | - | - | -
SMILES | RGS4-Gao reg | RGS8-Gao reg | RGS16-Gao | Avidin fluor | RGS7-Gao | GSH bead fluor | RGS-Gao | Biotin-avidin | RGS8-Gao single | RGS7-Gao single | RGS16-Gao single | RGS4-Gao confirm | RGS19-Gao conf
CCOc1ccccc1C(=O)N[C@H](C(=O)Nc1ccc(OC)c(S(=O)(=O)N2CCOCC2)c1)C(C)C | - | - | - | - | - | - | . | . | . | . | . | . | .
CC(=O)c1ccc(S(=O)(=O)N2Cc3ccccc3CC2C(=O)O)cc1 (centres undefined) | - | - | - | - | ? | . | . | . | . | . | . | . | .
O=[N+]([O-])c1ccc(Nc2nc(NC3CCCCC3)nc(N3CCCC3)n2)cc1 | 170[activator] | - | - | - | 160[activator] | - | . | - | - | - | - | - | -
CCCCOc1ccc(N=Cc2cccs2)cc1 | - | - | - | - | - | - | . | . | . | . | . | . | .
O=c1oc2ccccc2c(N2CCCC2)c1[N+](=O)[O-] | 157[activator] | 161[activator] | 180[activator] | - | 157[activator] | - | . | - | - | - | - | - | -
Cc1ccc(NC(=O)Nc2ccccc2CC[N+](=O)[O-])cc1 | - | 149[activator] | - | - | - | - | 117 | - | - | - | - | - | -
CCn1c2ccccc2c2cc(NC(=O)CSc3nnnn3-c3ccccc3)ccc21 | . | . | . | . | . | - | . | - | - | - | - | - | -
COc1ccc2[nH]c(C(=O)Nc3ccc4c(c3)OCO4)cc2c1 | - | - | - | - | ? | . | . | . | . | . | . | . | .
COC(=O)CC(NC(=O)c1cccs1)c1ccc(OC)c(OC)c1 (centres undefined) | - | - | - | - | - | - | . | . | . | . | . | . | .
CCOC(=O)/C(C(=O)Nc1ccccc1Cl)=C1/NC(C)(C)Cc2ccccc21 | . | . | . | . | . | - | . | - | - | 73 | - | - | -
CCCCOCCCNC1=NCCCCC1 | - | - | -11 | - | - | - | 87 | . | . | . | . | . | .
